Experimental data: PubChem BioAssay (Tox21)
Inconclusive results are not listed. Activity calls are given as the source filed them. Unless noted, calls come from the whole dose curve; as a rule, active = well fitted curve in the direction sought with a large enough effect in the repeat runs; inconclusive = weak or mixed curves; inactive = no such curve, though single readings can be large; an effect the other way counts as inactive or inconclusive.

Columns and labels:
[1] = qHTS assay to identify small molecule agonists of the peroxisome proliferator-activated receptor delta (PPARd) signaling pathway - cell viability counter screen (AID 743211); note: % is set by controls: 0 for no effect and ±100 for the full control effect; nearly all actives have a fitted effect of over 55% in size
In short: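 Tox21 library compounds, delivered in DMSO, were incubated 17 h with PPARd-bla HEK293H cells; cytotoxicity was taken from CellTiter-Glo luminescence read 30 min after reagent addition.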

[2] = target: Peroxisome proliferator-activated receptor delta (Homo sapiens) (UniProt Q03181); experiment: qHTS assay to identify small molecule agonists of the peroxisome proliferator-activated receptor delta (PPARd) signaling pathway (AID 743212; calls by dose curve; note: % is set by controls: 0 for no effect and ±100 for the full control effect)
In short: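 HEK293H PPARd-bla cells; 5 h preincubation 37 C/5% CO2; compound (DMSO) 37 C; LiveBLAzer B/G FRET substrate 2 h RT; fluorescence intensity.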

[3] = qHTS assay to identify small molecule antagonists of the peroxisome proliferator-activated receptor delta (PPARd) signaling pathway - cell viability counter screen (AID 743213); note: % is set by controls: 0 for no effect and ±100 for the full control effect; nearly all actives have a fitted effect of over 50% in size
In short: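 PPARd-bla HEK293H cells (3000/well) got compound plus 300 nM L165041 agonist for 17 h at 37 C. Viability in the same wells came from CellTiter-Glo luminescence after 30 min at room temperature.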

[4] = target: Peroxisome proliferator-activated receptor delta (Homo sapiens) (UniProt Q03181); experiment: qHTS assay to identify small molecule antagonists of the peroxisome proliferator-activated receptor delta (PPARd) signaling pathway (AID 743215; active = well fitted inhibition curve with a large enough effect in the signal ratio in the repeat runs, not every such curve was filed as active; the % refers to the signal ratio;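 note: cells stimulated with agonist L165041 at 300 nM final during compound exposure; series mostly up to about 62 µM; % is set by controls: 0 for no effect and ±100 for the full control effect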)
In short: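 PPARd-bla HEK293H cells (UAS-bla reporter) preincubated 5 h, then given compound plus 300 nM final L165041 agonist for 17 h at 37 C. Beta-lactamase activity read by LiveBLAzer B/G FRET substrate fluorescence after 2 h at room temperature.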

[5] = target: Bile acid receptor (Homo sapiens) (UniProt Q96RI1); experiment: qHTS assay to identify small molecule antagonists of the farnesoid-X-receptor (FXR) signaling pathway (AID 743217; active = well fitted inhibition curve with a large enough effect in the signal ratio in the repeat runs, not every such curve was filed as active; the % refers to the signal ratio; note: % is set by controls: 0 for no effect and ±100 for the full control effect)
In short: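 FXR-UAS-bla HEK 293T cells (beta-lactamase reporter) given compound plus chenodeoxycholic acid (50 uM final), 16 h at 37C. LiveBLAzer B/G FRET substrate added for 2 h at room temperature; fluorescence read.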

[6] = qHTS assay to identify small molecule agonists of the farnesoid-X-receptor (FXR) signaling pathway - cell viability counter screen (AID 743218); note: % is set by controls: 0 for no effect and ±100 for the full control effect; nearly all actives have a fitted effect of over 45% in size
In short: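 FXR-UAS-bla HEK 293T cells exposed to compounds for 16 h at 37C. Cytotoxicity read in the same wells by CellTiter-Glo luminescence after 30 min at room temperature, following the beta-lactamase FRET read.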

[7] = target: Bile acid receptor (Homo sapiens) (UniProt Q96RI1); experiment: qHTS assay to identify small molecule agonists of the farnesoid-X-receptor (FXR) signaling pathway (AID 743220; active = well fitted activation curve with a large enough effect in the signal ratio in the repeat runs, not every such curve was filed as active; the % refers to the signal ratio; note: % is set by controls: 0 for no effect and ±100 for the full control effect)
In short: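 Beta-lactamase reporter under UAS control in GeneBLAzer FXR HEK 293T cells (5000/well) measured with LiveBLAzer FRET substrate after 2 h at room temperature. Compound exposure lasted 16 h at 37C.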

[8] = qHTS assay to identify small molecule antagonists of the farnesoid-X-receptor (FXR) signaling pathway - cell viability counter screen (AID 743221; active = well fitted cell-killing curve with a large enough effect in the repeat runs, not every such curve was filed as active; note: % is set by controls: 0 for no effect and ±100 for the full control effect; nearly all actives have a fitted effect of over 50% in size)
In short: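 Cytotoxicity is taken from ATP luminescence (CellTiter-Glo, 30 min, room temperature) in FXR-bla HEK 293T cells previously incubated 16 h at 37 C with compound and chenodeoxycholic acid at 50 uM final.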

[9] = target: Vitamin D3 receptor (Homo sapiens) (UniProt P11473); experiment: qHTS assay to identify small molecule agonists of the vitamin D receptor (VDR) signaling pathway (AID 743222; calls by dose curve; note: % is set by controls: 0 for no effect and ±100 for the full control effect)
In short: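 VDR-bla cells plated 4 h at 37 C, then exposed to compounds for 16 h at 37 C. Beta-lactamase reporter activity measured by fluorescence after 2 h room-temperature loading with LiveBLAzer B/G FRET substrate.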

[10] = qHTS assay to identify small molecule agonists of the vitamin D receptor (VDR) signaling pathway - cell viability counter screen (AID 743224); note: series mostly up to about 63 µM; % is set by controls: 0 for no effect and ±100 for the full control effect; nearly all actives have a fitted effect of over 50% in size
In short: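 VDR-bla cells, 4 h after plating, exposed to compounds for 16 h at 37C; viability then read in the same wells as CellTiter-Glo luminescence after 30 min at room temperature, following the bla FRET read.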

[11] = qHTS assay to identify small molecule antagonists of the vitamin D receptor (VDR) signaling pathway - cell viability counter screen (AID 743225); note: % is set by controls: 0 for no effect and ±100 for the full control effect; nearly all actives have a fitted effect of over 50% in size
In short: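 Same-well multiplex: following 16 h treatment of HEK 293T cells carrying a UAS-driven beta-lactamase reporter with compound and agonist (3 nM final), and a 2 h FRET substrate step, CellTiter-Glo was added and luminescence read after 30 min.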

[12] = qHTS assay to identify small molecule agonists of the NFkB signaling pathway - cell viability counter screen (AID 1159515; calls by dose curve; note: series mostly up to about 61 µM; % is set by controls: 0 for no effect and ±100 for the full control effect; nearly all actives have a fitted effect of over 55% in size)
In short: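 NFkB-bla ME-180 cells, 2,000/well, plated overnight at 37 C; compound added for 5 hr at 37 C. Viability read in the same wells as the bla reporter, by CellTiter-Glo luminescence after 30 min at room temperature.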

[13] = qHTS assay to identify small molecule agonists of the endoplasmic reticulum stress response signaling pathway - cell viability counter screen (AID 1159517; calls by dose curve)
In short: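 HeLa cells carrying an ESRE-driven beta-lactamase reporter receive compound for 5 hr at 37 C. Cell viability is then gauged with CellTiter-Glo by luminescence, 30 min at room temperature.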

[14] = qHTS assay to identify small molecule antagonists of the retinoid-related orphan receptor gamma (ROR-gamma) signaling pathway - cell viability counter screen (AID 1159520)
In short: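 Cytotoxicity was read from cellular ATP (CellTiter-Glo luminescence) after 16 hr at 37 C with 1 uM doxycycline induction. The inducer was added 2 hr after compound transfer to Tet-on ROR gamma CHO cells.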

[15] = target: Nuclear receptor ROR-gamma (Homo sapiens) (UniProt P51449); experiment: qHTS assay to identify small molecule antagonists of the retinoid-related orphan receptor gamma (ROR-gamma) signaling pathway (AID 1159521)
In short: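 Inducible-expression reporter assay: doxycycline (1 uM final) switched on RORγ in CHO cells bearing a ROR response element-luciferase construct, with test compounds present from 2 h beforehand. Decreased luminescence after 16 h defined antagonist activity.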

[16] = qHTS assay to identify small molecule agonists of the AP-1 signaling pathway - cell viability counter screen (AID 1159525; calls by dose curve; note: nearly all actives have a fitted effect of over 55% in size)
In short: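 Luminescent ATP readout (Cell Titer Glo, 30 min RT), normalised to DMSO and tetra n-octyl ammonium bromide controls. Cells were ME-180 AP-1-bla in 0.5% dialyzed FBS Opti-MEM, with a 5 h, 37 °C compound exposure.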

[17] = qHTS assay to identify small molecule agonists of the AP-1 signaling pathway (AID 1159526; calls by dose curve; note: % is set by controls: 0 for no effect and ±100 for the full control effect)
[18] = target: Vitamin D3 receptor (Homo sapiens) (UniProt P11473); experiment: qHTS assay to identify small molecule antagonists of the vitamin D receptor (VDR) signaling pathway (AID 743223; active = well fitted inhibition curve with a large enough effect in the signal ratio in the repeat runs, not every such curve was filed as active; the % refers to the signal ratio; note: % is set by controls: 0 for no effect and ±100 for the full control effect)
In short: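 Quantitative HTS in VDR-bla reporter cells stimulated with 1alpha,25-dihydroxyvitamin D3, 3 nM final. Compound exposure 16 h, 37C, 5% CO2. Read-out: beta-lactamase FRET substrate fluorescence, 2 h RT.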

[19] = qHTS assay to identify small molecule agonists of the endoplasmic reticulum stress response signaling pathway (AID 1159516; active = well fitted activation curve with a large enough effect in the signal ratio in the repeat runs, not every such curve was filed as active; the % refers to the signal ratio; note: % is set by controls: 0 for no effect and ±100 for the full control effect)
In short: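 CellSensor ESRE-bla HeLa cells, 1,500 per well, plated overnight, then exposed to compounds for 5 hr at 37 C. Beta-lactamase reporter read with LiveBLAzer B/G FRET substrate after 2 hr at room temperature, 405 nm excitation, 460 and 530 nm emission.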

Chain of Vitamin D3 receptor (Homo sapiens) (P11473 whole entry, looked up): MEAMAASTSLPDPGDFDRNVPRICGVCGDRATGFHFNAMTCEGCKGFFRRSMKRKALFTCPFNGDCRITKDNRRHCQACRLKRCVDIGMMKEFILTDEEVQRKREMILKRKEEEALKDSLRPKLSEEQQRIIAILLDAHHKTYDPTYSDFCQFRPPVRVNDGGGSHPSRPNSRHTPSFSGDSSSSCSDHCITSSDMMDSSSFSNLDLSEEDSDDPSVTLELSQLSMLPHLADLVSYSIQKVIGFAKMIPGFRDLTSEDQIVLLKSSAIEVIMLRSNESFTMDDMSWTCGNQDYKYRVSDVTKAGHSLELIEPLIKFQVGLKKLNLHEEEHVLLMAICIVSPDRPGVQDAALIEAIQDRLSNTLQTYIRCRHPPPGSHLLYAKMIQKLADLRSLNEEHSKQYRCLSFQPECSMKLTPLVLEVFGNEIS
Chain of Bile acid receptor (Homo sapiens) (Q96RI1 whole entry, looked up): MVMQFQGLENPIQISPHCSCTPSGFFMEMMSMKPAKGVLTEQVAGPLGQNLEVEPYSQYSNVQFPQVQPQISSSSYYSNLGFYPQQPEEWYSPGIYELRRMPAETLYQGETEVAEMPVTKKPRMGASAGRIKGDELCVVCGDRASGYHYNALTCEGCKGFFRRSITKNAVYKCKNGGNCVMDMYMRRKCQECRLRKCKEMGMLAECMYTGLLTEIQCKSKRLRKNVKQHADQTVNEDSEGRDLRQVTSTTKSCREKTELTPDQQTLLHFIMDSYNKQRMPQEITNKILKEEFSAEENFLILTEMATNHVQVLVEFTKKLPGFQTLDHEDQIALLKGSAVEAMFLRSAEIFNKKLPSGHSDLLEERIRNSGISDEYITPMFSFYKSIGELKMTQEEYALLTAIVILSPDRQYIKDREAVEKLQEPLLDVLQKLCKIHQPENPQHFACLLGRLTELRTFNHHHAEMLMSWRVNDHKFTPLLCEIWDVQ
Chain of Peroxisome proliferator-activated receptor delta (Homo sapiens) (Q03181 whole entry, looked up): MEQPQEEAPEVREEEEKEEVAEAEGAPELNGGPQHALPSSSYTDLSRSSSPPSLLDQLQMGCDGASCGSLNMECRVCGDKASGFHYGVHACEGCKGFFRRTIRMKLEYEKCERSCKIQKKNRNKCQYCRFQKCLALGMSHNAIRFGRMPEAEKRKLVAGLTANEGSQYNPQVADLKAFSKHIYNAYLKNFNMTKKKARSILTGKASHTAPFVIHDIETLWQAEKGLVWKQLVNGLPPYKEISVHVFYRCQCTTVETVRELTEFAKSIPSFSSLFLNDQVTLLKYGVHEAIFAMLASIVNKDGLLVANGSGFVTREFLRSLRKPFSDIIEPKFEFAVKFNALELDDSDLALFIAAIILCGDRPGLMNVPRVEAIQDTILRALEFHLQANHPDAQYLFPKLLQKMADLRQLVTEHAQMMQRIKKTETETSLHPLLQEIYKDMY

CCCC(=O)C(C)=O
inactive: outcome [1] | outcome [2] | outcome [3] | outcome [4] | Potency [5] | Potency [6] | Potency [7] | outcome [8] | outcome [9] | Potency [10] | outcome [11] | outcome [12] | Potency [13] | outcome [14] | outcome [15] | outcome [16] | outcome [17]

N[C@@H](CCC(=O)N[C@@H](CS)C(=O)NCC(=O)O)C(=O)O
inactive: outcome [1] | outcome [3] | Potency [6] | outcome [8] | outcome [9] | outcome [18] | Potency [10] | outcome [11] | outcome [12] | outcome [19] | Potency [13] | activity, negative = cytotoxicity [14] 4.19% [at 19 µM] | activity change, negative = inhibition [15] -1.88% [at 19 µM] | viability change, negative = cytotoxic [16] 4.13% [at 15.8 µM] | activation [17] 1.13% [at 15.8 µM]

CCCCOCCOC(=O)COc1nc(Cl)c(Cl)cc1Cl
inactive: outcome [1] | outcome [2] | outcome [3] | outcome [4] | Potency [5] | Potency [6] | Potency [7] | outcome [8] | Potency [10] | outcome [11] | outcome [12] | outcome [19] | Potency [13] | outcome [14] | outcome [16] | outcome [17]

CCCCNc1ccc(C(=O)OCCN(C)C)cc1
inactive: outcome [1] | outcome [2] | outcome [3] | outcome [4] | outcome [8] | outcome [18] | Potency [10] | outcome [11] | outcome [12] | outcome [19] | Potency [13] | outcome [14] | outcome [15] | outcome [16] | outcome [17]

CCC(C)NC(N)=O (stereo not drawn)
inactive: outcome [1] | outcome [2] | outcome [3] | outcome [4] | outcome [8] | outcome [9] | outcome [18] | Potency [10] | outcome [11] | outcome [12] | outcome [19] | Potency [13] | outcome [14] | outcome [15] | outcome [16] | outcome [17]

N#Cc1ccc(C(=O)O)cc1
inactive: outcome [1] | outcome [3] | Potency [6] | Potency [7] | outcome [8] | outcome [9] | outcome [18] | Potency [10] | outcome [11] | outcome [12] | outcome [19] | Potency [13] | outcome [14] | outcome [15] | outcome [16] | outcome [17]

C=COCCOCCOCCOC=C
inactive: outcome [1] | outcome [2] | outcome [3] | outcome [4] | Potency [6] | outcome [8] | outcome [9] | outcome [11] | outcome [12] | outcome [19] | Potency [13] | outcome [14] | outcome [15] | outcome [16] | outcome [17]

O=C(O)Cc1cn(-c2ccccc2)nc1-c1ccc(Cl)cc1
inactive: outcome [1] | outcome [2] | outcome [3] | outcome [4] | Potency [6] | outcome [8] | outcome [11] | outcome [12] | outcome [19] | Potency [13] | outcome [14] | outcome [16] | outcome [17]

CC(=O)Nc1ccc(S(=O)(=O)Cl)cc1
inactive: outcome [1] | outcome [2] | outcome [3] | outcome [4] | outcome [8] | outcome [9] | outcome [18] | Potency [10] | outcome [11] | outcome [12] | outcome [14] | outcome [15] | outcome [16] | outcome [17]

CCCN1C[C@H](CSC)C[C@@H]2c3cccc4[nH]cc(c34)C[C@H]21
inactive: outcome [2] | outcome [4] | outcome [8] | outcome [18] | Potency [10] | outcome [11] | outcome [12] | outcome [19] | Potency [13] | outcome [14] | outcome [15] | outcome [16] | outcome [17]

Cc1ccc2ccc(Cl)cc2n1
inactive: outcome [1] | outcome [2] | outcome [3] | outcome [4] | Potency [6] | outcome [8] | outcome [18] | Potency [10] | outcome [11] | outcome [12] | outcome [19] | outcome [14] | outcome [15] | outcome [16] | outcome [17]

O=C(O)C(=O)Cc1ccccc1
inactive: outcome [1] | outcome [2] | outcome [3] | outcome [4] | Potency [6] | outcome [9] | Potency [10] | outcome [11] | outcome [12] | outcome [19] | outcome [14] | outcome [16] | outcome [17]

CC(=O)c1sc(C)nc1C
inactive: outcome [1] | outcome [2] | outcome [3] | outcome [4] | Potency [5] | Potency [7] | outcome [8] | outcome [9] | outcome [18] | outcome [12] | outcome [19] | Potency [13] | outcome [14] | outcome [15] | outcome [16] | outcome [17]

OCCN(CCO)c1cccc(Cl)c1
inactive: outcome [1] | outcome [2] | outcome [3] | Potency [6] | outcome [8] | outcome [9] | Potency [10] | outcome [11] | outcome [12] | outcome [19] | Potency [13] | outcome [14] | outcome [15] | outcome [16] | outcome [17]

COc1cc(C(=S)N2CCOCC2)cc(OC)c1OC
inactive: outcome [1] | outcome [2] | outcome [3] | outcome [4] | Potency [5] | Potency [6] | Potency [7] | outcome [8] | outcome [9] | outcome [18] | Potency [10] | outcome [11] | outcome [12] | outcome [19] | outcome [14] | outcome [16] | outcome [17]

COC(=O)CCCCCCCC(=O)OC
inactive: outcome [3] | Potency [6] | outcome [8] | outcome [9] | outcome [18] | outcome [11] | outcome [12] | Potency [13] | outcome [14] | outcome [15] | outcome [16] | outcome [17]

CC1(CO)CN(c2ccccc2)NC1=O (stereo not drawn)
inactive: outcome [1] | outcome [3] | outcome [4] | outcome [18] | outcome [12] | outcome [19] | outcome [14] | outcome [15] | outcome [16] | outcome [17]
